# PubChem BioAssay (NCI)
# About 83,000 compounds went through this panel and 20% of them were active in at least one assay; those are over-represented in the sample as a whole.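 A percent growth of 40 corresponds to 60% growth inhibition; 0 means no net growth; -100 means all cells died. Active threshold: below 10.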 A number with no mark means an inactive call. Active and inactive are the calls of the source.
# Columns and labels:
# Experiment in all cases: NCI-60 one-dose screen, 48 h (100 = growth as untreated, 0 = no growth, -100 = all killed)
# Conditions in all cases: 10 µM unless noted
# [1] = tested on: DU-145 prostate
# [2] = tested on: K-562 leukemia
# [3] = tested on: MALME-3M melanoma
# [4] = tested on: MDA-MB-231 breast
# [5] = tested on: RXF 393 renal
# [6] = tested on: SF-268 CNS
# [7] = tested on: SF-295 CNS
# [8] = tested on: SF-539 CNS
# [9] = tested on: UACC-257 melanoma
# [10] = tested on: M14 melanoma
SMILES,growth [1],growth [2],growth [3],growth [4],growth [5],growth [6],growth [7],growth [8],growth [9],growth [10]
ClCCN(CCCl)c1ccc(OCc2ccccc2)cc1,26.3%,73.3%,90.9%,106%,82.1%,36%,10.3%,8.54% (active),74.2%,41.9%
Fc1cccc(NCOOC2(OOCNc3cccc(F)c3)CCCCC2)c1,98.6%,41.3%,101%,103%,108%,93%,94.3%,91.2%,88.7%,91.6%
CCCCCCC(=O)NC1=C(N2CC2)C(=O)C(NC(=O)CCCCCC)=C(N2CC2)C1=O,15.6%,70.7%,7.93% (active),24.8%,25.7%,52.9%,29.7%,61.7%,34.2%,20.5%
CC(=O)Nc1ccc(NC(=O)c2ccc([As](O)O)cc2)cc1,108%,33.1%,113%,88.3%,47.6%,109%,118%,88.8%,104%,101%
C=CC12CCN(CC1)C(C(O)c1ccnc3ccc(OC)cc13)C2 (stereo not given),107%,17.6%,26.2%,51.2%,45.9%,83.7%,72.3%,89.8%,52.4%,72.3%
O=C1NC(=O)C(=Cc2cccn2CCCCCn2c3ccccc3c(=O)c3ccccc32)C(=O)N1,113%,89.1%,119%,116%,110%,102%,99.4%,102%,104%,102%
CC(C)=CC1C(C(=O)OCc2cccc(Oc3ccccc3)c2)C1(C)C (stereo not given),109%,92.6%,87.8%,90.2%,121%,113%,90.3%,110%,104%,95.3%
COc1cc([C@@H]2c3cc4c(cc3[C@H](OC(C)=O)[C@H]3COC(=O)[C@H]23)OCO4)cc(OC)c1OC,1.84% (active),9.74% (active),68.9%,23.7%,54.9%,37%,10.6%,-11% (active),75.9%,6.87% (active)
Cn1cccc1C1CC(=O)N(CCC[Se]C#N)C1=O (stereo not given),-76% (active),16.2%,-30.1% (active),-45.3% (active),-48.7% (active),-31.8% (active),-58.2% (active),-81.2% (active),-70.6% (active),4.09% (active)
COc1ccc(-n2c(C)nc3cc(OC)c(OC)cc3c2=O)cc1OC,105%,104%,62.3%,116%,118%,97.2%,100%,96.2%,102%,106%
Clc1ccc(N2COOC3(OOC2)C2CC4CC(C2)CC3C4)cc1,85%,29.9%,26.3%,82.9%,101%,58.1%,70.6%,23.5%,85.8%,65.9%
CC(=O)O[C@H](C[C@H](C(C)C)N(C)C(=O)[C@@H](NC(=O)[C@H]1CCCCN1C)C(C)C)c1cccc(C(=O)N[C@@H](Cc2ccccc2)C[C@H](C)C(=O)O)n1,0.44% (active),7.66% (active),74.3%,11.8%,34.5%,23.1%,5.65% (active),-2.97% (active),48.4%,1.68% (active)
C=CC[PH+](c1ccccc1)c1ccccc1.C=CC[PH+](c1ccccc1)c1ccccc1.[Cl][Pt][Cl],71.7%,0.456% (active),-26.4% (active),41.8%,-16.6% (active),95.5%,89.8%,68%,80%,51.9%
